Counter-ions that a name gives are not always drawn. ± gives the standard deviation of the averaged measurements.
test system: E. coli TESEC Alr+ wild-type control; assay: growth (OD600 after 10 h); higher = more growth (less inhibition); settings: compound 0.1 mM; raw OD600 reference: median of DMSO wells 0.49, cell-free background 0.052
Method: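 TESEC Mtb Alr E. coli (ΔaraC ΔtolC ΔentC Δalr ΔdadX, arabinose-inducible Mtb Alr) or the Alr+ wild-type control strain, grown in defined M9-fructose medium without D-alanine in 96-well plates with Prestwick library compounds at 0.1 mM and 1% DMSO. Low Alr induction is 0.1 µM arabinose and high induction is 10 mM arabinose.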

| SMILES | growth |
| --- | --- |
| COc1cc([C@@H]2c3cc4c(cc3[C@@H](O[C@@H]3O[C@@H]5CO[C@@H](C)O[C@H]5[C@H](O)[C@H]3O)[C@H]3COC(=O)[C@H]23)OCO4)cc(OC)c1O [Etoposide] | 0.142 ± 0.0036 |
| COC(=O)[C@H](c1ccccc1Cl)N1CCc2sccc2C1 [Clopidogrel] | 0.3176 ± 0.0024 |
| CC(C)n1c(/C=C/C(O)CC(O)CC(=O)O)c(-c2ccc(F)cc2)c2ccccc21 (stereo not given) [Fluvastatin sodium salt] | 0.401 ± 0.012 |
| CC(=C(CCO)SSCC1CCCO1)N(C=O)Cc1cnc(C)nc1N (stereo in doubt) [Fursultiamine Hydrochloride] | 0.583 ± 0.044 |
| NC(=O)NC1NC(=O)NC1=O (stereo not given) [Allantoin] | 0.438 ± 0.049 |
| O=c1[nH]c(=O)n([C@H]2C[C@H](O)[C@@H](CO)O2)cc1C(F)(F)F [Trifluridine] | 0.476 ± 0.016 |
| C=CC1=C(C(=O)O)N2C(=O)[C@@H](NC(=O)/C(=N\O)c3csc(N)n3)[C@H]2SC1 [Cefdinir] | 0.0483 ± 0.0014 |
| COc1ccccc1N1CCN(CC(O)COc2cccc3ccccc23)CC1 (stereo not given) [Naftopidil dihydrochloride] | 0.0532 ± 0.0005 |
| Clc1cnccn1 [2-Chloropyrazine] | 0.586 ± 0.067 |
| COC(=O)[C@@H]1[C@H]2C[C@H]3c4[nH]c5ccccc5c4CCN3C[C@@H]2CC[C@@H]1O [Yohimbine hydrochloride] | 0.525 ± 0.13 |
| CCCCC1C(=O)N(c2ccccc2)N(c2ccccc2)C1=O [Phenylbutazone] | 0.576 ± 0.075 |
| CN(C)CCC(c1ccc(Cl)cc1)c1ccccn1 (stereo not given) [Chlorpheniramine maleate] | 0.466 ± 0.037 |
| CCN(CC)CCOC(=O)C(Cc1cccc2ccccc12)CC1CCCO1 (stereo not given) [Nafronyl oxalate] | 0.464 ± 0.015 |
| C#C[C@]1(OC(C)=O)CC[C@H]2[C@@H]3CCC4=C[C@@H](OC(C)=O)CC[C@@H]4[C@H]3CC[C@@]21C [Ethynodiol diacetate] | 0.4 ± 0.018 |
| CO[C@@]1(NC(=O)C2SC(=C(C(N)=O)C(=O)O)S2)C(=O)N2C(C(=O)O)=C(CSc3nnnn3C)CS[C@@H]21 (stereo not given in full) [Cefotetan] | 0.0443 ± 0.00044 |
| OCc1cc(C(O)CNCCCCCCOCCCCc2ccccc2)ccc1O (stereo not given) [Salmeterol] | 0.399 ± 0.032 |
| Nc1nc(NC2CC2)c2ncn([C@H]3C=C[C@@H](CO)C3)c2n1 [Abacavir Sulfate] | 0.612 ± 0.095 |
| CCCNC(C)C(=O)Nc1c(C)csc1C(=O)OC (stereo not given) [Articaine hydrochloride] | 0.47 ± 0.023 |
| NNCCc1ccccc1 [Phenelzine sulfate] | 0.399 ± 0.017 |
| CN(C)CCC=C1c2ccccc2COc2ccccc21 [Doxepin hydrochloride] | 0.472 ± 0.033 |

| SMILES | growth |
| --- | --- |
| c1ccc(-c2ccc(C(c3ccccc3)n3ccnc3)cc2)cc1 (stereo not given) [Bifonazole] | 0.0548 ± 0.0039 |
| CC1(C)[C@H](C(=O)O)N2C(=O)C[C@H]2S1(=O)=O [Sulbactam] | 0.533 ± 0.06 |
| NS(=O)(=O)c1cc2c(cc1C(F)(F)F)NCNS2(=O)=O [Hydroflumethiazide] | 0.455 ± 0.035 |
| COCCCC/C(=N\OCCN)c1ccc(C(F)(F)F)cc1 [Fluvoxamine maleate] | 0.518 ± 0.051 |
| COc1cc(NS(=O)(=O)c2ccc(N)cc2)nc(OC)n1 [Sulfadimethoxine] | 0.46 ± 0.053 |
| N=C(N)NC(=N)NCCc1ccccc1 [Phenformin hydrochloride] | 0.469 ± 0.053 |
| Cc1ccc(Cl)c(Nc2ccccc2C(=O)O)c1Cl [Meclofenamic acid sodium salt monohydrate] | 0.139 ± 0.011 |
| COc1ccc2c(c1)c(CC(=O)O)c(C)n2C(=O)c1ccc(Cl)cc1 [Indomethacin] | 0.392 ± 0.0071 |
| CCOC(=O)[C@H](CCc1ccccc1)N[C@H]1CCc2ccccc2N(CC(=O)O)C1=O [Benazepril HCl] | 0.559 ± 0.042 |
| CCN(Cc1ccncc1)C(=O)C(CO)c1ccccc1 (stereo not given) [Tropicamide] | 0.527 ± 0.08 |
| Cn1cnc([N+](=O)[O-])c1Sc1ncnc2[nH]cnc12 [Azathioprine] | 0.27 ± 0.0092 |
| CC1=C(CC(=O)O)c2cc(F)ccc2/C1=C\c1ccc([S+](C)[O-])cc1 (stereo not given) [Sulindac] | 0.364 ± 0.036 |
| CNCCCC1c2ccccc2C=Cc2ccccc21 [Protriptyline hydrochloride] | 0.558 ± 0.023 |
| Cc1cc(C2CCCCC2)n(O)c(=O)c1 [Ciclopirox ethanolamine] | 0.0666 ± 0.0021 |
| O=C(O)c1ccccc1C(=O)Nc1ccc(S(=O)(=O)Nc2nccs2)cc1 [Phthalylsulfathiazole] | 0.47 ± 0.037 |
| CCn1cc(C(=O)O)c(=O)c2cc(F)c(N3CCN(C)CC3)cc21 [Pefloxacine] | 0.0507 ± 0.0001 |
| C[C@]12CC[C@@H]3c4ccc(OS(=O)(=O)O)cc4CC[C@H]3[C@@H]1CCC2=O [Estropipate] | 0.534 ± 0.11 |
| CNS(=O)(=O)Cc1ccc2[nH]cc(CCN(C)C)c2c1 [Sumatriptan succinate] | 0.441 ± 0.017 |
| C[C@H](CCC(=O)O)[C@H]1CC[C@H]2[C@@H]3[C@H](O)C[C@@H]4C[C@H](O)CC[C@]4(C)[C@H]3CC[C@]12C [Chenodiol] | 0.439 ± 0.059 |
| Clc1ccc(CSC(Cn2ccnc2)c2ccc(Cl)cc2Cl)cc1 (stereo not given) [Sulconazole nitrate] | 0.0607 ± 0.0028 |

From the supplement of paper PMC9262897, “Low-cost anti-mycobacterial drug discovery using engineered E. coli” (Nature Communications, 2022)
